Experiment [1] can be described thus: yeast TOR pathway RPL19A-GFP modulators, primary screen, cell-based, S. cerevisiae, multiplex flow cytometry (AID 1862; in the data active = percent of DMSO control GFP below about 86%;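 note: lower values mimic rapamycin by blocking the RPL19A rise seen in DMSO cells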). As to conditions: S. cerevisiae RPL19A-GFP strain, flow cytometry fluorescence, 3 h; at 10 µM; stronger effect = lower value. Background: In flow cytometry, cells or beads pass a laser one at a time.
The nature of experiment [2]: modulators of MEP2-GFP levels in yeast, primary screen, S. cerevisiae, multiplex flow cytometry (AID 1867;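 active = GFP response, as percent of the DMSO control, above the screen-wide mean plus 3 SD, about 139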;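 note: median GFP channel fluorescence of barcode-gated MEP2-GFP cells measured by flow cytometry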). As to conditions: S. cerevisiae MEP2-GFP strain, 3 h, at 10 µM, stronger effect = higher value, 100% means same as DMSO wells.
The nature of experiment [3]: modulators of CIT2-GFP expression in yeast, primary screen, S. cerevisiae, GFP fusion, multiplex flow cytometry (AID 1870;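 active = percent response above a set limit, the screen-wide mean plus 3 SD, cut at about 130% in these data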;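 note: barcoded CIT2-GFP strain pooled with four other GFP strains with rapamycin as positive control; median GFP fluorescence per well over plate mean of DMSO wells so 100% = DMSO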). As to conditions: 3 h, at 10 µM, stronger effect = higher value.
Experiment [4] is described as follows: modulators of LAP4-GFP expression in yeast, primary screen, S. cerevisiae, multiplex flow cytometry (AID 1873;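 active = GFP signal, as percent of the solvent control, above the screen mean plus 3 SD, about 149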). The following applies: 3 h, at 10 µM, stronger effect = higher value.
Experiment [5] can be described thus: modulators of AGP1-GFP expression in yeast TOR pathway, primary screen, cell-based, multiplex flow cytometry, S. cerevisiae (AID 1887;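 active = GFP signal above the screen-wide mean plus 3 SD, that is over about 124.5% of the solvent control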;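 note: AGP1-GFP fusion strain of S. cerevisiae within a five-strain barcoded multiplex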). The following applies: 3 h, at 10 µM, stronger effect = higher value.
A short description of experiment [6]: inhibitors of CD8+ T cell-vesicle binding, pilot screen, LFA-1/ICAM-1 modulator project, MLPCN validation set, flow cytometry (AID 2523;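 active = response below a set limit, under 55% cells CD8-positive and vesicle-bound, and CD8 cells' 90th-percentile brightness under 279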;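 for vesicle binding response: mean PE anti-B7-1 fluorescence of CD8+ cells relative to row control; 100% = QL9-loaded vesicles with DMSO vehicle in the same plate row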). The following applies: 2C mouse CD8+ T cells, at 7 µM, stronger effect = lower value; double positive events: measured here: CD8+/vesicle+ event percentage.
Experiment [7] deals with Integrin beta-1 (Homo sapiens) + Integrin alpha-4 (Homo sapiens) (UniProt P13612+P05556). As to the kind of experiment: inhibition of HUTS-21 binding to VLA-4, pilot screen, VLA-4 allosteric modulator project, U937 cells, HUTS-21 mAb, flow cytometry, validation set (AID 2674;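 active = inhibition above 50%, about 3 SD of the validation set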;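 note: antibody binding induced by the VLA-4 ligand LDV present at three times its Kd; 0% = LDV ligand with antibody and no compound and 100% = antibody without LDV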). The following applies: HUTS-21 LIBS mAb binding, at 6.7 µM, stronger effect = higher value, binding induced by LDV ligand.

The nature of experiment [8]: superoxide lowering in aged yeast cells, pilot screen, validation compound set (AID 2706;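 active = superoxide response below 65% of plate, a cut near 3 SD across the whole screen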;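 note: yeast exposed to compound for one week at 30 degrees C before staining; 100% = mean of all compound wells on the same plate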). As to conditions: S. cerevisiae aging, superoxide DHE fluorescence; at 10 µM; stronger effect = lower value.
The target of experiment [9] is Beta-adrenergic receptor kinase 1 (Homo sapiens) (UniProt P25098). As to the kind of experiment: GRK2 binders displacing RNA aptamer, biochemical, validation, human GRK2, bead flow cytometry (AID 488806;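 active = aptamer binding inhibition above 30%, about 3 SD of noise from non-fluorescent compounds; inactive = inhibition at or below 30%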). The following applies: bead-bound GRK2, FAM-aptamer displacement, at 10 µM, stronger effect = higher value.
Experiment [10] concerns the target Beta-2 adrenergic receptor (Homo sapiens) (UniProt P07550). Briefly: beta2AR agonists driving receptor internalization, pilot screen, cell-based, FAP fluorogen, flow cytometry, validation set (AID 504459;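 active = percent response above 42, roughly 3 SD of non-fluorescent test compounds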;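 note: agonist-driven loss of surface beta2AR via internalization measured by FAP dye flow cytometry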). The following applies: Am2.2-beta2AR cells, FAP surface receptor flow cytometry; at 10 µM; stronger effect = higher value.
For experiment [11], the target named is AP-2 complex subunit beta (Homo sapiens) (UniProt P63010). As to the kind of experiment: inhibitors of arrestin peptide binding to AP2, pilot screen, biochemical, validation set, GST-AP2 beads, flow cytometry (AID 504541;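 active = inhibition above 54%, about 3 SD of non-fluorescent compounds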;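 note: AP2 carries R879A mutation and is captured from E. coli lysate; bead-bound FITC arrestin peptide fluorescence measuring arrestin peptide binding to AP2; 0% = DMSO wells and 100% = excess unlabeled arrestin peptide control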). The following applies: FITC arrestin peptide, at 10 µM, stronger effect = higher value, AP2 beta2 appendage fragment, R879A mutant.
Experiment [12] is described as follows: yeast V-ATPase proton transport modulators, S. cerevisiae, pHLuorin, HTS validation (AID 504600; in the data active = response above about 15%;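 note: plate controls were DMSO for no effect and reference compound for full effect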). The following applies: S. cerevisiae pHLuorin cytosolic pH, at 10 µM, stronger effect = higher value.
Experiment [13] concerns anti-desmoglein-3 scFv antibody binding to human DSG3. Briefly: inhibitors of anti-DSG3 scFv binding to DSG3, pilot screen, biochemical, validation compound set, bead-based, flow cytometry (AID 588368;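 active = binding below the plate cutoff, the plate median minus 3 SD, with a reading above zero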;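 note: signal is the median channel fluorescence of bead-bound GFP antibody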). As to conditions: Protein G beads, DSG3-Fc, scFv-GFP binding, at 10 µM, stronger effect = lower value.
Experiment [14] is described as follows: inhibitors of fungal efflux pumps CDR1, CDR2, MDR1, pilot screen, validation compound set, multiplex, phenotypic (AID 588506).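 Note: Nile Red retained in cells so higher fluorescence means more efflux inhibition; 0 = negative control wells and 1 = enniatin B 25 µM full block.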 The following applies: S. cerevisiae pump-expressing triplex, Nile Red efflux flow cytometry; at 10 µM; stronger effect = higher value; the pumps come from Candida albicans.
Experiment [15] concerns the target ATP-binding cassette sub-family B member 6 (Homo sapiens) (UniProt Q9NP58). As to the kind of experiment: ABCB6 transporter inhibitors, pilot screen, K562-ABCB6 cells, flow cytometry, validation set (AID 588550;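 active = inhibition above the screen-wide mean plus 3 SD, about 51%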;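 note: 0% = DMSO wells and 100% = benzethonium chloride 70 µM positive control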). As to conditions: K562-ABCB6 porphyrin accumulation, 1 h, at 10 µM, stronger effect = higher value.
A short description of experiment [16]: promoters of myeloid differentiation in arrested cells, primary screen, cell-based, GFP/MAC1 double positive, flow cytometry, validation set (AID 588685;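 active = differentiation response of at least 50%, scaled between solvent and reference control, from cells with both markers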;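 note: compound exposure lasts four days before antibody staining and flow analysis; 0% = DMSO wells and 100% = 5 µM fulvestrant positive control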). The following applies: ER-HoxA9 marrow cells, stronger effect = higher value, normalized: vehicle 0, fulvestrant 100.

Records with an inconclusive call do not appear. The source made the active and inactive calls.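 Rule for the calls, unless noted: active = efflux inhibition above 0.42, the validation set average plus 4 SD; inconclusive = no clear call, values can overlap the other calls; inactive = the rest.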

The source of these data is PubChem BioAssay.

Beta-2 adrenergic receptor (Homo sapiens), sequence (P07550 whole entry, looked up): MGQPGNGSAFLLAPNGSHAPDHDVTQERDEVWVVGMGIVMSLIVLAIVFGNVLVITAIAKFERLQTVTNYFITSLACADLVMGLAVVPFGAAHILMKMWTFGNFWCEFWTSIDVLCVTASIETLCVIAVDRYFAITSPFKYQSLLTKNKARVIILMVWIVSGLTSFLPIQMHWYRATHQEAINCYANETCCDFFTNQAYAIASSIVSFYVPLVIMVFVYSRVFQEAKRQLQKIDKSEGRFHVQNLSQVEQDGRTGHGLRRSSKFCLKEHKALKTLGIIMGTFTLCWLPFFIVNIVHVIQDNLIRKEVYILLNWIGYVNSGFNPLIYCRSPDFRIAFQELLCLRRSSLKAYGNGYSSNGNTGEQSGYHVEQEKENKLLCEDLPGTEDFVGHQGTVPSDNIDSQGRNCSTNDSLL
AP-2 complex subunit beta (Homo sapiens), sequence (P63010 whole entry, looked up, the tested form may be a part, one chain of several): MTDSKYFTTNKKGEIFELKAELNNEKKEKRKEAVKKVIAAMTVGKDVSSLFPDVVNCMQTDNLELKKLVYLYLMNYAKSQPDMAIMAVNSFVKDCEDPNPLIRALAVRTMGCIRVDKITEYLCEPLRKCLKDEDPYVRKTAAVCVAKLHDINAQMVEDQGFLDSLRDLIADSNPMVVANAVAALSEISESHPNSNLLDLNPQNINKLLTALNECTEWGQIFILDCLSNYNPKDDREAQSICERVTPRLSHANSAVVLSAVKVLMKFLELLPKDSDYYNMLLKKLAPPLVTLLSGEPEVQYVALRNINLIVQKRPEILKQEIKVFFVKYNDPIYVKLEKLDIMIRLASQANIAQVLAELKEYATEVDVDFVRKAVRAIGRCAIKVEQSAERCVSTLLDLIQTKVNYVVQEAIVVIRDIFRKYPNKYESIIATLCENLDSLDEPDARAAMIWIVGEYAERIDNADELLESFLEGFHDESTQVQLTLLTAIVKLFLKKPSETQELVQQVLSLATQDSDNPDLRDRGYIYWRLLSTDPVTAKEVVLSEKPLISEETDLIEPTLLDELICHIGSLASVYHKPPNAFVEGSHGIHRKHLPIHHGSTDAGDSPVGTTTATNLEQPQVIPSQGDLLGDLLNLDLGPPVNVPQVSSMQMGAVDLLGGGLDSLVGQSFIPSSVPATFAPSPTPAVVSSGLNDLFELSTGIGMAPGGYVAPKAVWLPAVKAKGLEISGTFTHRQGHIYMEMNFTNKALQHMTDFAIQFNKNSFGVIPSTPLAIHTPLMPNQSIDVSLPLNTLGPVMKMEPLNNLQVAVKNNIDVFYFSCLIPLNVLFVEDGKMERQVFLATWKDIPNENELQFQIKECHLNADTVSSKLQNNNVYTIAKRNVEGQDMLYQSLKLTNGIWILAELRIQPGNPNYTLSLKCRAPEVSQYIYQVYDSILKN
Beta-adrenergic receptor kinase 1 (Homo sapiens), sequence (P25098 whole entry, looked up): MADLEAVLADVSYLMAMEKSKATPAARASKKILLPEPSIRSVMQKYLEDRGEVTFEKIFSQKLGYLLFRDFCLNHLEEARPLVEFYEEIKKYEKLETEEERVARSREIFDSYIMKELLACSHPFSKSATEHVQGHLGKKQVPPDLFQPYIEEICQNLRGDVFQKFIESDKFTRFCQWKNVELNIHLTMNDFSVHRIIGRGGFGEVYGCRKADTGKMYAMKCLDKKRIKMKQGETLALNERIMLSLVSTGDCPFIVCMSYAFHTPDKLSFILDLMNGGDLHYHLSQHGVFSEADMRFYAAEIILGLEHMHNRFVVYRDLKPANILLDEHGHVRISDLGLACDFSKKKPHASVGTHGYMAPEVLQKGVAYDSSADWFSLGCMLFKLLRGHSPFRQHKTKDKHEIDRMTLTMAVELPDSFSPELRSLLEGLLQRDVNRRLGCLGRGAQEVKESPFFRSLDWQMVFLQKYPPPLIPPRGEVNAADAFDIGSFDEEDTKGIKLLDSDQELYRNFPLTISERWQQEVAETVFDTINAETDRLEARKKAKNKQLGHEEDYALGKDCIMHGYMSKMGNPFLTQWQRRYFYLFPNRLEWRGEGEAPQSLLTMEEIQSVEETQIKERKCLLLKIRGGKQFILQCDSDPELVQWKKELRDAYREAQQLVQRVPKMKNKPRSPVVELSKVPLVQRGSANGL
Integrin beta-1 (Homo sapiens) + Integrin alpha-4 (Homo sapiens), sequence (P05556 whole entry, looked up): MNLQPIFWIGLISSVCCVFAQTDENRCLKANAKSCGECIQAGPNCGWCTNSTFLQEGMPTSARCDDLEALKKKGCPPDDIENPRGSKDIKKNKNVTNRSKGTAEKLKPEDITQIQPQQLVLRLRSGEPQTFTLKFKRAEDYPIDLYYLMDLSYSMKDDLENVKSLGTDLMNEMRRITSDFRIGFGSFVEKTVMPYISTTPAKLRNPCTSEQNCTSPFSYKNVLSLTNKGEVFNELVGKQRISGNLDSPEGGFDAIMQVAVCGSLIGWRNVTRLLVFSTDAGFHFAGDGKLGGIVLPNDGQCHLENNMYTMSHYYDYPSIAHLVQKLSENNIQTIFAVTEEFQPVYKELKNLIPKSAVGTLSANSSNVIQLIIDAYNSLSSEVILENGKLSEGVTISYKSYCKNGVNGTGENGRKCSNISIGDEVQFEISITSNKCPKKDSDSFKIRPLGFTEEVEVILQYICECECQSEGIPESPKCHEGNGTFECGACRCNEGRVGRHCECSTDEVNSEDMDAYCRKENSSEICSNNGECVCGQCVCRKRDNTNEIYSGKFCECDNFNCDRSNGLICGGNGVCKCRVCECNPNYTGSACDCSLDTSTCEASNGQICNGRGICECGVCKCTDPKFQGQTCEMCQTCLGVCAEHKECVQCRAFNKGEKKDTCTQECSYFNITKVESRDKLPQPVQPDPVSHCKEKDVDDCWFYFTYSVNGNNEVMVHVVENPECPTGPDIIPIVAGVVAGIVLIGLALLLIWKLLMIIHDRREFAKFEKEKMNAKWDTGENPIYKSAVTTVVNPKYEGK
Integrin beta-1 (Homo sapiens) + Integrin alpha-4 (Homo sapiens), sequence (P13612 whole entry, looked up): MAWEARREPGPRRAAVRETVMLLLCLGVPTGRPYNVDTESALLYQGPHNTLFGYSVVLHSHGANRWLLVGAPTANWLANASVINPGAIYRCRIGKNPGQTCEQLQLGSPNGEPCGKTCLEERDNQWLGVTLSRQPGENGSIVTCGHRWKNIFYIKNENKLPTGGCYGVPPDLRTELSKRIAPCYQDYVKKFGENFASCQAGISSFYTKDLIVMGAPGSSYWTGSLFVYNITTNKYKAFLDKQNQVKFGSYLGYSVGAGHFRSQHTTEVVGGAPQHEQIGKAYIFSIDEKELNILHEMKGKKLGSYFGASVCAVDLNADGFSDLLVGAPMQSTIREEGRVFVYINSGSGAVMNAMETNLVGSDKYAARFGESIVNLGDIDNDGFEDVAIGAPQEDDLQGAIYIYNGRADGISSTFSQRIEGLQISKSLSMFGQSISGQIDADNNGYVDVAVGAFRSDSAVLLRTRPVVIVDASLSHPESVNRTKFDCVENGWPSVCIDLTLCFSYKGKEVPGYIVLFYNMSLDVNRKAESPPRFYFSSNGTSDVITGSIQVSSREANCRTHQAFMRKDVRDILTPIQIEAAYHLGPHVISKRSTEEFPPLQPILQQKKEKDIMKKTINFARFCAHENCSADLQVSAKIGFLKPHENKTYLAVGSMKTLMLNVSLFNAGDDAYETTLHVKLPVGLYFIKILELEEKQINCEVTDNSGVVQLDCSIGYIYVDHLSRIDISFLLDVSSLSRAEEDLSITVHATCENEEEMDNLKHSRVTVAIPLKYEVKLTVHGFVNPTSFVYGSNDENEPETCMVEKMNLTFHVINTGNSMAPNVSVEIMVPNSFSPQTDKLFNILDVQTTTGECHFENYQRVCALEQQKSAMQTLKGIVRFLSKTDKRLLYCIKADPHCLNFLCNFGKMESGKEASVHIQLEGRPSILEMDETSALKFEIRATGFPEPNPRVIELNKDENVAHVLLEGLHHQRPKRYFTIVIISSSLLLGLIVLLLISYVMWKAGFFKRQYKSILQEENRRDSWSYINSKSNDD
ATP-binding cassette sub-family B member 6 (Homo sapiens), sequence (Q9NP58 whole entry, looked up): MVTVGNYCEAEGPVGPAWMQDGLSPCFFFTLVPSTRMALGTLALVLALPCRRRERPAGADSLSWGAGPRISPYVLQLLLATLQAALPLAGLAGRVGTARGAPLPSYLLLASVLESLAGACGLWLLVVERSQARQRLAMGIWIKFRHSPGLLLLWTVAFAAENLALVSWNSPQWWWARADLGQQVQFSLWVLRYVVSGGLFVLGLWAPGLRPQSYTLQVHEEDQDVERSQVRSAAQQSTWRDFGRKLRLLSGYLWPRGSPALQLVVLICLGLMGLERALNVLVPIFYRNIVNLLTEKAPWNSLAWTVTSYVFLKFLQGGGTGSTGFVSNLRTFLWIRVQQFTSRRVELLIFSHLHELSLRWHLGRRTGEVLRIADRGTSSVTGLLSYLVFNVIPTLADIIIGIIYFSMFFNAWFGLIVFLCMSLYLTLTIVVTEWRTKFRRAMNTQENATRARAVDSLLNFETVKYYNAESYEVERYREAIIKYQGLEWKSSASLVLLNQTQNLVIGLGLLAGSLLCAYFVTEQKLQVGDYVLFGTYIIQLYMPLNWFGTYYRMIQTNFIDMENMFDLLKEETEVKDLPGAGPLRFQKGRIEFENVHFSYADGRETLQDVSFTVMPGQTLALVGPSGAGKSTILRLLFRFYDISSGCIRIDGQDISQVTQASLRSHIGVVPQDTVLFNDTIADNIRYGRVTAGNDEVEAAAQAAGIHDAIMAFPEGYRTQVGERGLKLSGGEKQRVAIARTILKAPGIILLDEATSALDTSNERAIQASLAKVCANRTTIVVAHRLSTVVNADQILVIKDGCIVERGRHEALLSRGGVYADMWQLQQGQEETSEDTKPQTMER

`Cc1coc2c1c(C)cc1oc(=O)c(Cc3ccccc3)c(C)c12`: the percent of DMSO control GFP in [1] is 100% (inactive). Moreover, the GFP response vs DMSO in experiment [2] was 98.7% (inactive); in [4], 93.7% (inactive). The percent response of DMSO control in [3] is 102% (inactive). Moreover, in experiment [5], the GFP response, % of DMSO is 101% (inactive). Further, in [6], the double positive events is 56.9%. Moreover, in experiment [6], the vesicle binding response is 138% (inactive). Moreover, the inhibition was -11.8% (inactive) in [7], 16.9% (inactive) in [11] and 1% (inactive) in experiment [15]. Besides, the superoxide response (% of plate) in experiment [8] is 90.7% (inactive). The aptamer binding inhibition in experiment [9] was -1% (inactive). For the same compound, the response in [10] was -0.64% (inactive); in experiment [12], 18.1% (active). The binding (% of control) in experiment [13] was 97.9% (inactive). The efflux inhibition (fraction of control) in experiment [14] was -0.14 (inactive). Further, the differentiation response in experiment [16] was -8.96% (inactive).

Consider `Cc1ccccc1NC(=O)C1(C)Cc2ccccc2C(=O)O1` (stereo not drawn), for which, in experiment [1], the percent of DMSO control GFP was 100% (inactive). Also, the figures for the GFP response vs DMSO in [2] and in experiment [4] were 103% (inactive) and 131% (inactive), respectively. Moreover, the percent response of DMSO control in experiment [3] was 92.9% (inactive). Further, the GFP response, % of DMSO in experiment [5] is 101% (inactive). In experiment [6], the double positive events is 61.4%. In addition, the vesicle binding response in experiment [6] was 161% (inactive). Moreover, the inhibition was 10.5% (inactive) in experiment [7], 29.5% (inactive) in experiment [11] and -4% (inactive) in [15]. Also, the superoxide response (% of plate) in experiment [8] is 96.3% (inactive). Besides, the aptamer binding inhibition in [9] was 1% (inactive). Also, the values for the response in experiment [10] and in experiment [12] were -11% (inactive) and -1.4% (inactive), respectively. Besides, the binding (% of control) in experiment [13] was 101% (inactive). Further, in experiment [14], the efflux inhibition (fraction of control) was -0.28 (inactive). In [16], the differentiation response was 18.4% (inactive).

As for `CC(C)(C)OC(=O)COc1cc(OCC(=O)OC(C)(C)C)c2c(=O)cc(-c3ccccc3)oc2c1`, the percent of DMSO control GFP in experiment [1] is 105% (inactive). Also, the GFP response vs DMSO in [2] was 107% (inactive); in experiment [4], 105% (inactive). Moreover, the percent response of DMSO control in [3] is 102% (inactive). The GFP response, % of DMSO in experiment [5] is 100% (inactive). Moreover, the double positive events in experiment [6] was determined as 60.3%. The vesicle binding response in experiment [6] is 77.9% (inactive). Further, the inhibition is -29.2% (inactive) in [7], -7.67% (inactive) in experiment [11] and 35% (inactive) in experiment [15]. Further, the superoxide response (% of plate) in experiment [8] was 94.8% (inactive). Further, the aptamer binding inhibition in experiment [9] was 1% (inactive). Moreover, the response in experiment [10] was -17% (inactive); in experiment [12] it was 2.77% (inactive). Further, the binding (% of control) in experiment [13] was 105% (inactive). For the same compound, the efflux inhibition (fraction of control) in experiment [14] was -0.07 (inactive). In addition, in experiment [16], the differentiation response is -4.57% (inactive).

On to `c1ccc2[nH]c(-c3cscn3)nc2c1`, for which the percent of DMSO control GFP in [1] was 97.6% (inactive). The GFP response vs DMSO in [2] was 103% (inactive); in [4], 123% (inactive). The percent response of DMSO control in experiment [3] is 97.7% (inactive). Further, the GFP response, % of DMSO in experiment [5] is 111% (inactive). For the same compound, the double positive events in [6] was determined as 58.6%. Further, in experiment [6], the vesicle binding response was 174% (inactive). Also, the values for the inhibition in [7], in [11] and in experiment [15] were 2.29% (inactive), 5.36% (inactive) and 0% (inactive), respectively. In [8], the superoxide response (% of plate) was 85.3% (inactive). The aptamer binding inhibition in experiment [9] is -2% (inactive). Further, the response in [10] is -32% (inactive); in experiment [12], 1.12% (inactive). The binding (% of control) in experiment [13] is 108% (inactive). Also, the efflux inhibition (fraction of control) in [14] is 0 (inactive). In addition, in [16], the differentiation response was -2.03% (inactive).

As usually defined, the inhibition is the drop in the measured response relative to a control, in per cent.
